# Source: the supplement of paper PMC8253809
# System: DIPGX7 (H3.3 K27M diffuse intrinsic pontine glioma line)
# Assay: growth inhibition (% activity, log2 RLU normalised to DMSO / staurosporine); higher = more growth inhibition
# Details: 33 µM
# Method in brief: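 Approved drugs, at a single final concentration of about 33 μM, were applied in triplicate to pHGG cell lines and H9-derived neural stem cells for 7 days at 37 °C, 5% CO2. The growth-inhibition value is the replicate median of log2-transformed CellTiter-Glo luminescence normalised per plate to % activity between solvent and positive control wells.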
row,Structure (SMILES),growth inhibition [%]
1,CCCNC(C)C(=O)Nc1ccccc1C (stereo unspecified),-1.19
2,NS(=O)(=O)c1cc2c(cc1Cl)NCNS2(=O)=O,-0.977
3,CCCNC(C)C(=O)Nc1c(C)csc1C(=O)OC (stereo unspecified),1.5
4,C[C@@H](O)[C@H]1C(=O)N2C(C(=O)O)=C(S[C@@H]3CN[C@H](C(=O)N(C)C)C3)[C@H](C)[C@H]12,-1.37
5,O=C(O)c1cc(/N=N/c2ccc(S(=O)(=O)Nc3ccccn3)cc2)ccc1O,1.57
6,CN1C(CCl)Nc2cc(Cl)c(S(N)(=O)=O)cc2S1(=O)=O (stereo unspecified),1.38
7,COc1ccc2cc1Oc1ccc(cc1)C[C@H]1c3c(cc4c(c3Oc3cc5c(cc3OC)CCN(C)[C@@H]5C2)OCO4)CCN1C,1.55
8,CCN1CCN(C(=O)N[C@@H](C(=O)N[C@@H]2C(=O)N3[C@@H]2SC(C)(C)[C@@H]3C(=O)O)c2ccccc2)C(=O)C1=O,-0.734
9,COc1ccc(C2C(=O)c3ccccc3C2=O)cc1,-0.141
10,[Na+].[Na+].[Na+].[O]=[V]([O-])([O-])[O-],-1.78
11,Cc1noc(NS(=O)(=O)c2ccc(N)cc2)c1C,-0.198
12,N#C[C@@H]1CCCN1C(=O)CNC12CC3CC(CC(O)(C3)C1)C2,-0.508
13,Oc1ccc(OCc2ccccc2)cc1,5.44
14,CN(C)c1ccc(C(=C2C=CC(=[N+](C)C)C=C2)c2ccc(N(C)C)cc2)cc1,42.3
15,C[C@@H](O[C@H]1OCCN(Cc2n[nH]c(=O)[nH]2)[C@H]1c1ccc(F)cc1)c1cc(C(F)(F)F)cc(C(F)(F)F)c1,5.7
16,Cc1c(C(=O)NN2CCCCC2)nn(-c2ccc(Cl)cc2Cl)c1-c1ccc(Cl)cc1,1.25
